Laboratory results reported in the supplement of paper PMC12632987.
Over roughly 4,500 sequences, “median log2 fold change of GCK-ALFA target abundance (FLAG IP / Myc IP barcode read proportion)” has its median near 0.078; the lowest 2% begin near -0.6. This is one part of a sample in which the lowest values are shown more often than they occur.

B1: GBRAP_160_4426 (protein)
chain: SAKLEKAKKLITEIVEETAEMMEGESAEERIVLVRVAEGEILLELEELGLLTDEIEAVIDETFAAIAAHIAAHPDISQEELRALLKAAEEKIKKQLEKEA
B2: GBRAP_52_6047 (protein)
chain: SEEEIRRLAREAYEAMLAGDEERARALLREIFATKDEEKLEVFLETMVELAREARPEEHDAVARLVELAEEVGREAGIPEEFLDDFEARVFAAMYEAEQR
B3: GBRAP_11_2845 (protein)
chain: KKEKLKEIAEQADKVIALLDELIAAGTDDEELWKKLEEQLKKLQELVEKYLDESEKELAKLAKEELEEAKADPANAEQHLNNAKAFVSTLQGLVLLEIEE
B4: GBRAP_125_3027 (protein)
chain: SMEETAANLAKIARALGFSEGDVAELVANALAHGIKGAMIALALALGDEELADLLERLTEEEVARVVAEAAAEIEANPDLTPEEVKALLLELARRAVAES
B5: GBRAP_35_5514 (protein)
chain: STDDTIAEMLESYIEDLTLAVPELDPETLHTLTLGAAEMARELIEDNKNNKEIVKRIKESLERLLEALEARGLDDPLLREAAERVREVIEYAEEVLKEIE
B6: GBRAP_150_3890 (protein)
chain: SLEELLTIADTALDILELDIESGGKTIDQTLKVVQALVDEAKNFSPELQKLAEEALKKVEEAKKLKEEGGDQKEIDKLLKEAKKKLEELIKLLEKKIKEK
B7: GBRAP_83_6961 (protein)
chain: MIVVAASERPESIRSSIEAAIDLHKNEGKEVEIELFVTRENAPAALEGLKKAIDAGVEAEITLVTREEDREAAEALAAELKAYAAAKGRNTTVTVEVLPA
B8: GBRAP_184_5320 (protein)
chain: KVIHKVIEVETEEEAIEKLEEVKKEAKETGEKYLVVVEIKNATEKKIEAIAEKIKEMKEEGLPIEVIVELLDEVDEELTDFAVEKMEEAGAKVVISLKDE
B9: GBRAP_160_4153 (protein)
chain: SEEIEKLIKEINEIADEAIKMMEGETPEQAKTIARVALGEMLLLVEENEAVSEETEDKIGEVVDATEATLKANPNLTVEEVKALLNEARDKIVKILKEES
B10: GBRAP_160_4155 (protein)
chain: SEELKKLIKEIKELADEAIKMMEGETPEQAKTIARVTLGDILLLVEENPAVSEEAEDKIGAIADATEATLKANPDLTVEEVKALVKEARDKVVAILEEEA
B11: GBRAP_128_3366 (protein)
chain: LDEALLAEIRALVERMITSSVEETAALTREIVARIGTLSLAEQEAAVEIILAALPKLTKEKLEVVADTIRAAAPELDPETQRLLAEVEVEALNLAEELEE
B12: GBRAP_53_6391 (protein)
chain: GEERLEELIEELNRLIEELKTADPETAIKLAREAVELLLELAELGLPEEELVELVRRFAEAARPKPELEPVLVELAKRLAALGREEAAAEVAEALVEELE
B13: GBRAP_35_5625 (protein)
chain: NTNKEIAEATVAVMEDTLLAVDEVPAETFIDTAIKVAKAGIEVAKELKDDKENAKKILEAVKELLEAALKKAEETGAPEEKIKELKELLKEVEELEKKLK
B14: GBRAP_43_5791 (protein)
chain: MEEIVEGALDFARTALETPEITDETKARIVVDAVDFAADEGLLTEEELEELLRLLAESVSLEVAERALEEILKRLKELGAPQSLIDVVEKALEEVKKRRA
B15: GBRAP_160_3991 (protein)
chain: SEEIEKLKEEFKKLFDEMLELAEGESPEERLAVVRVMMGEVILLAEESGVVSDEAEEEIAKIMDELVATVEANPDMSMEELKALVEEALKKIFEVIDKYS
B16: GBRAP_52_5980 (protein)
chain: AEAEARALAEELLALMLAGDREGARALIREIVATKSEAFLELVFAALAELARTATPEERDAIVELALLLEDEALEGGFDEAVVDAGVARVAAAAVAAAAA
B17: GBRAP_14_3765 (protein)
chain: MEEVEKIIDETGKEIAALLAELVPEKAEEFKEAIDEVRKETIARIKETGDALAAAEEGERRLAERIAEITADLPEERRAEALAVVRVLFGQAILEIDEAL
B18: GBRAP_184_5033 (protein)
chain: KVLEKEIKAKNKEELEEKLKKLAEEVKGSKADLIVLLDIENPTKEKVKLAIEGLGAIKKAGYVSSVTIGFENELSEELTDVALETADKEGVKVVLPISDE
B19: GBRAP_42_5723 (protein)
chain: MYLVNLEVVVATREELERAIAIWRERNARYRKEKGIIIRLTIAAPEEAAELAAEAEAESAELAKEADKELDWVVVAASADEVGDAIDIAVDLALEERKEE
B20: GBRAP_35_5569 (protein)
chain: STDETIVEMTVNTIEALTLAVPDLDPATLETITRQVVALAREVIEDIKNNLEGLKRILEALRALLAAIRARGLDDPHLQAAAAAVEEAIRLAEKAIKEAE
B21: GBRAP_184_5315 (protein)
chain: EVIRRFITVETKEEAEKKLKEIKEEIKKSGKKYTVYIEVKNPTKELIDTVFEEIKKMKEEGVDADFILVVEEPVDEEMEDYIVEKAKEAGARAVIALPEE
B22: GBRAP_11_2707 (protein)
chain: KKEKLKEIAKLAAEAAALTEQLLKEGVDNKELQAKLTAKIKELTELVKKYADESLKKLAEIAKELWEKALADPENKEQYLKELLATLRVLEGQALLEIEE
B23: GBRAP_52_6040 (protein)
chain: MRERMRRLAREIVELVRAGRLEEARERIRELVETLSLEELELLGEELAELAREAEPEDLDAVMEVALMLADELEKAGYPEVFADDLEARVARAAVENLER
B24: GBRAP_11_2896 (protein)
chain: KKEKLKEAAELAEKAAKLLEELIKEGPDNEELRKKAEEALEKLLELAKKYLDESSVELAESALELFEKAKEDPENAKEYLEQALAYVRVLEGQVLLEIEE
B25: GBRAP_43_5752 (protein)
chain: MEEIIEGAVDFATLAAEDPNISEEQKLKIAKDVFEIVADEGIKLPEELSKLTRALAKSLSLEQLKELLKHLKELAEKYPELKEDFEANAKIIEEAIKKKE
B26: GBRAP_35_5553 (protein)
chain: DFDKEVIEMVRATAEDLLLAVDDLPVDTLITMATQIAELTLKVAKDEKENKEELKELLEATLELLDAVIEKAEKEGAPEEDIEKLRKLKKELEEALKEAE
B27: GBRAP_160_4282 (protein)
chain: GEKLKELAEELREDRDEILSLVDKISAEEVRTFAVTSLGSILMEAIDGELLTDEEEDELAKIIDDLEAELDALKDASPEEIRAAIEKHFDKAIELLEKAA
B28: GBRAP_125_3047 (protein)
chain: SLEELVEALRLLAKKLGYSEEEVEEIARLARKYGVKGTLIAILLAEGEEELAELAAKLTDEQVAEVLLELKAWLEENPDASKEEVLKKLRELLEKALAKT
B29: GBRAP_52_5975 (protein)
chain: MREEMRRLAEEAVALMLAGDREGARALLEEIAETKTEEEITLFMEELAELAKTATPEERDAIVEVALLAEDIWLEAGFDEALADSNVARVAAAAYAAEQA

Biological target: GABARAP, O95166
Sequence (O95166 whole entry, the tested form may be a part): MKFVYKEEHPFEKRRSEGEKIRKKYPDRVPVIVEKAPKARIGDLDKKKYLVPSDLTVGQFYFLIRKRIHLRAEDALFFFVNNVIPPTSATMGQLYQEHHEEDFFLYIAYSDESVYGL
Experiment: median log2 fold change of GCK-ALFA target abundance (FLAG IP / Myc IP barcode read proportion) (log2 ratio); each designed protein is fused to an ALFA-tag nanobody in HEK293 cells to bring the named protein to FLAG-tagged glucokinase (GCK); Myc marks an untargeted standard; higher = target protein stabilised (more abundant)
Settings: target protein: 3xFLAG-MCP-GCK-ALFA reporter; HEK293 landing pad (RPLP)
In short: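 Sequencing of reverse-transcribed, amplified circular RNA barcodes from anti-FLAG and anti-Myc immunoprecipitates provided the readout for an ALFA-nanobody-fused binder library recombined into HEK293 landing-pad cells. Those cells were induced with 2 μg mL^−1 doxycycline, transfected with a plasmid expressing a FLAG-tagged target and a Myc-tagged standard, and lysed after 48 h. Target abundance is the per-binder median log2 ratio of FLAG to Myc barcode read proportions. Only barcodes at a proportion of ≥10^−7 in both replicates and binders with ≥3 barcodes per replicate were kept, with a 10^−6 pseudocount added before the two replicates were pooled.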

| Binder | median log2 fold change |
| --- | --- |
| B1 | -0.243 |
| B2 | 0.204 |
| B3 | 0.0872 |
| B4 | 0.134 |
| B5 | -0.908 |
| B6 | 0.232 |
| B7 | 0.189 |
| B8 | 0.193 |
| B9 | -0.642 |
| B10 | -0.546 |
| B11 | 0.309 |
| B12 | 0.2 |
| B13 | -0.0947 |
| B14 | -0.0499 |
| B15 | -0.567 |
| B16 | -0.762 |
| B17 | 0.0613 |
| B18 | -0.000909 |
| B19 | 0.104 |
| B20 | -0.994 |
| B21 | 0.243 |
| B22 | 0.13 |
| B23 | -0.365 |
| B24 | 0.203 |
| B25 | 0.108 |
| B26 | -0.742 |
| B27 | -0.356 |
| B28 | -0.274 |
| B29 | 0.107 |
